# Screening results (PubChem BioAssay)
# The list is not random: actives were taken first. Their share in the collection is about 0.76%.
# FXIa inh mix – inhibitors of human coagulation factor XIa, pooled mixtures. inhibition, % at 5 µM. actives 0.19% (n = 62,000). P03951. purified FXIa, fluorogenic substrate;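 further: each value is inhibition by a whole ten-compound pool holding the compound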
# C1s block – blocks human complement C1s protease activity. actives 0.16% (n = 62,000). purified C1s, fluorogenic AMC substrate, pooled mixtures. AID 538. mean inhibition % of two 10-compound mixtures (active compounds read high), % at 5 µM (by protocol). P09871;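 active means inhibition above 20% in each of the two 10-compound mixture wells holding the compound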
# WNV NS2B-NS3 inh – WNV NS2B-NS3 proteinase inhibition; z-score (concentration not given with the values); P06935; actives 0.18% (n = 65,000); AID 577; WNV NS2B-NS3 protease, fluorogenic substrate Ex360/Em465; active compounds read low; in the data active means z-score below about -3
# FXIIa inh mix – blocks human factor XIIa in pooled compound mixtures. purified FXIIa, fluorogenic substrate. inhibition, % at 5 µM. actives 0.2% (n = 62,000). AID 684
# CatG inh – cathepsin G (human) inhibition; P08311; purified enzyme, AMC-tetrapeptide fluorescence, pooled mixtures; inhibition, % at 5 µM (by protocol); actives 0.2% (n = 62,000);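 active means inhibition above 20% in each of the two mixture wells holding the compound; inactive means inhibition of 20% or less in either well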
# Hits are given with their value; 0 = inactive. Unless noted, no stated cut-off is given here; in the data, active means inhibition above about 20% (passing the limit was not always enough); inactive means the rest.
SMILES,FXIa inh mix,C1s block,WNV NS2B-NS3 inh,FXIIa inh mix,CatG inh
COc1ccccc1N1CCN(Cc2ccccc2Cl)CC1,0,0,0,0,0
Cc1nn(C)c(C)c1P(=S)(c1c(C)nn(C)c1C)N(C)C,0,0,0,0,0
COc1ccccc1CN1CCCCC1c1cccnc1 (stereo not drawn),0,58.9,0,0,0
O=C1NC(=O)[C@]2(Cc3ccccc3N3CCN(c4ccccc4)CC32)C(=O)N1Cc1ccccc1 (stereo partly drawn),0,0,-4.01,0,0
